Results filed as inconclusive are left out. Activity calls are given as the source filed them. Unless noted, calls come from the whole dose curve; as a rule, active = well fitted curve in the direction sought with a large enough effect in the repeat runs; inconclusive = weak or mixed curves; inactive = no such curve, though single readings can be large; an effect the other way counts as inactive or inconclusive.
Assays:
[1] = qHTS assay to identify small molecule antagonists of the progesterone receptor (PR) signaling pathway - cell viability counter screen (AID 1346798); note: nearly all actives have a fitted effect of over 50% in size; note: potency is the fitted concentration of half-maximal effect
Summary of the method: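 PR-UAS-bla HEK293T cells, 3,000/well in 2% charcoal-stripped FBS medium, dosed with compounds plus R5020 agonist and incubated 16 h at 37C. Viability then measured in the same wells by CellTiter-Glo luminescence after 30 min at RT.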

[2] = qHTS assay to identify small molecule antagonists of the TGF-beta/Smad signaling pathway - cell viability counter screen (AID 1346824); note: nearly all actives have a fitted effect of over 50% in size; note: potency is the fitted concentration of half-maximal effect
Summary of the method: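 SBE-bla HEK 293T cells, incubated overnight, then compound plus 0.25 ng/mL TGF-beta1 (stock added) for 5 hr at 37 C. Viability was read in the same wells by CellTiter-Glo luminescence after 30 min at room temperature.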

[3] = qHTS assay to identify small molecule agonists of the TGF-beta/Smad signaling pathway - cell viability counter screen (AID 1346829); note: nearly all actives have a fitted effect of over 45% in size; note: potency is the fitted concentration of half-maximal effect
Summary of the method: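 HEK 293T SBE-bla line, 5 hr compound exposure at 37 C, multiplexed CellTiter-Glo viability read by luminescence.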

[4] = target: Thyrotropin-releasing hormone receptor (Homo sapiens) (UniProt P34981); experiment: qHTS assay to identify small molecule antagonists of the thyrotropin-releasing hormone receptor (TRHR) signaling pathway (AID 1346877; active = well fitted inhibition curve with a large enough effect in the repeat runs, not every such curve was filed as active; note: series mostly up to about 51 µM)
Thyrotropin-releasing hormone receptor (Homo sapiens), sequence (P34981 whole entry, looked up): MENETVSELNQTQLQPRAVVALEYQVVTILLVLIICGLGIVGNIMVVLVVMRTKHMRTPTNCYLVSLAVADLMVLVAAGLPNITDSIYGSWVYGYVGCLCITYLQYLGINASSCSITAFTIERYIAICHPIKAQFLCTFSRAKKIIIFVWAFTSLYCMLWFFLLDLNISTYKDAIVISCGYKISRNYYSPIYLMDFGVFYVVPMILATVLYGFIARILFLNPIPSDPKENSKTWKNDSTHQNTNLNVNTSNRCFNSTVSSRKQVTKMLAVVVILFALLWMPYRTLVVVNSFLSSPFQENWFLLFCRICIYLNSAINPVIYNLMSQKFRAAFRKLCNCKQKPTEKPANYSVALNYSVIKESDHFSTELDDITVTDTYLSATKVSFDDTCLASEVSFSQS
Summary of the method: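 Human TRHR in HEK293 cells; inhibition of the intracellular calcium rise triggered by 1 nM TRH was followed by fluorescence over 3 min. Compounds were run at 15 concentrations, three replicates each.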

[5] = target: Thyrotropin-releasing hormone receptor (Homo sapiens) (UniProt P34981); experiment: qHTS assay to identify small molecule agonists of the thyrotropin-releasing hormone receptor (TRHR) signaling pathway (AID 1346891; calls by dose curve; note: series mostly up to about 58 µM)
Summary of the method: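 HEK293 cells expressing TRHR plated 18 h at 37 C/5% CO2, calcium dye-loaded 2 h at 37 C, then compound added (agonist mode); kinetic calcium fluorescence read 3 min at 1 s intervals; 15 concentrations in triplicate.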

[6] = Human pregnane X receptor (PXR) small molecule agonists, qHTS cell viability counter screen (AID 1346977); note: nearly all actives have a fitted effect of over 50% in size; note: potency is the fitted concentration of half-maximal effect
Summary of the method: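 PXR-Luc HepG2 cells (2,000/well, 5% charcoal-stripped FBS) preincubated 5 hr, then exposed to compounds 24 hr at 37 C. Viability read in the same wells by CellTiter-Fluor fluorescence, reagent added at 23 hr, 1 hr incubation.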

[7] = Caspase-3/7 induction in CHO-K1 cells by small molecules, qHTS cell viability counter screen (AID 1346979); note: nearly all actives have a fitted effect of over 35% in size; note: potency is the fitted concentration of half-maximal effect
Summary of the method: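 Wild-type CHO-K1 cells (1,500/well) treated with compound after 5 h plating; after 16 h at 37C, viability read as CellTiter-Fluor fluorescence following 1 h reagent incubation, in the same wells as the caspase read.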

[8] = Caspase-3/7 induction in CHO-K1 cells by small molecules, qHTS assay (AID 1346980); note: nearly all actives have a fitted effect of over 15% in size; note: potency is the fitted concentration of half-maximal effect
Summary of the method: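 Wild-type CHO-K1 cells exposed to compounds for 17hr at 37 C, 5% CO2. Caspase-3/7 activity then measured by Caspase-Glo 3/7 luminescence after 30min at room temperature.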

[9] = Caspase-3/7 induction in HepG2 cells by small molecules, qHTS cell viability counter screen (AID 1346981); note: nearly all actives have a fitted effect of over 30% in size; note: potency is the fitted concentration of half-maximal effect
Summary of the method: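 The parent HepG2 line is plated at 2,000 cells per well and rested 5 hr before compound pinning from DMSO stocks. Following a 16-hr treatment at 37 C, a fluorogenic live-cell substrate (CellTiter-Fluor) reports viability after 1 hr.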

[10] = target: Nuclear receptor subfamily 1 group I member 2 (Homo sapiens) (UniProt O75469); experiment: Human pregnane X receptor (PXR) small molecule agonists, qHTS assay (AID 1346982); note: nearly all actives have a fitted effect of over 35% in size; note: potency is the fitted concentration of half-maximal effect
Nuclear receptor subfamily 1 group I member 2 (Homo sapiens), sequence (O75469 whole entry, looked up): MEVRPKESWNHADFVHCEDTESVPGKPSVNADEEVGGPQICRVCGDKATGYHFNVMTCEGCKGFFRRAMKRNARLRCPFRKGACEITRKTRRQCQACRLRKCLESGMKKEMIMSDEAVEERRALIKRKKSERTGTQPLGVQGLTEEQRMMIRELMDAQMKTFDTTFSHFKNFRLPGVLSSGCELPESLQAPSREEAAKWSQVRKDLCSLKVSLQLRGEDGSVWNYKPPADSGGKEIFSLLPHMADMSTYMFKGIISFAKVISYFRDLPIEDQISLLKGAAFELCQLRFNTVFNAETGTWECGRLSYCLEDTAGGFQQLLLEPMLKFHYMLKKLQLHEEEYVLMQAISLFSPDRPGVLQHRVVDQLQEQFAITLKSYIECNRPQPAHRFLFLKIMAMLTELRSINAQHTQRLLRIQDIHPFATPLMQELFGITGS
Summary of the method: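 After plating in 5% charcoal-stripped FBS and a 5 hr rest, PXR-Luc HepG2 cells received compounds in DMSO. Following 24 hr at 37 C, ONE-Glo was added and light output read.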

[11] = target: Cytochrome P450 2D6 (Homo sapiens) (UniProt P10635); experiment: Cytochrome P450 Family 2 Subfamily D Member 6 (CYP2D6) small molecule antagonists: luciferase reporter qHTS assay (AID 1671196); note: nearly all actives have a fitted effect of over 50% in size; note: potency is the fitted concentration of half-maximal effect
Cytochrome P450 2D6 (Homo sapiens), sequence (P10635 whole entry, looked up): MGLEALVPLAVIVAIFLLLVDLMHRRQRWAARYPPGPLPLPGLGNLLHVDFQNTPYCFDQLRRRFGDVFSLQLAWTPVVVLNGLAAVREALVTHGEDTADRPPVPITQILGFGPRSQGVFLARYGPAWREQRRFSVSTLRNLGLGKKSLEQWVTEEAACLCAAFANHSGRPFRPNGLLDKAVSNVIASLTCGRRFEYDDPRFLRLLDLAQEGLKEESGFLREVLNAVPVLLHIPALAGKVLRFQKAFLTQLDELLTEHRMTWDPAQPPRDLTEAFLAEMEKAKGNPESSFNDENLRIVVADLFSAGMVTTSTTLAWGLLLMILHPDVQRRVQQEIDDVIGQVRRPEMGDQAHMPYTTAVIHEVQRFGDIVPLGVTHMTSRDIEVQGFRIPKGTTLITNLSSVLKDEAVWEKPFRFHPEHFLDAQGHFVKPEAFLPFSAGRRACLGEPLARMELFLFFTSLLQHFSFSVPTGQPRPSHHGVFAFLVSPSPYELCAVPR
Summary of the method: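 Quantitative HTS of Tox21 chemicals against CYP2D6 using a luminescent proluciferin substrate. After NADPH addition, 1 h room-temperature reaction; luminescence recorded 20 min post detection reagent.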

[12] = target: Cytochrome P450 2C19 (Homo sapiens) (UniProt P33261); experiment: Cytochrome P450 Family 2 Subfamily C Member 19 (CYP2C19) small molecule antagonists: luciferase reporter qHTS assay (AID 1671197); note: nearly all actives have a fitted effect of over 65% in size; note: potency is the fitted concentration of half-maximal effect
Cytochrome P450 2C19 (Homo sapiens), sequence (P33261 whole entry, looked up): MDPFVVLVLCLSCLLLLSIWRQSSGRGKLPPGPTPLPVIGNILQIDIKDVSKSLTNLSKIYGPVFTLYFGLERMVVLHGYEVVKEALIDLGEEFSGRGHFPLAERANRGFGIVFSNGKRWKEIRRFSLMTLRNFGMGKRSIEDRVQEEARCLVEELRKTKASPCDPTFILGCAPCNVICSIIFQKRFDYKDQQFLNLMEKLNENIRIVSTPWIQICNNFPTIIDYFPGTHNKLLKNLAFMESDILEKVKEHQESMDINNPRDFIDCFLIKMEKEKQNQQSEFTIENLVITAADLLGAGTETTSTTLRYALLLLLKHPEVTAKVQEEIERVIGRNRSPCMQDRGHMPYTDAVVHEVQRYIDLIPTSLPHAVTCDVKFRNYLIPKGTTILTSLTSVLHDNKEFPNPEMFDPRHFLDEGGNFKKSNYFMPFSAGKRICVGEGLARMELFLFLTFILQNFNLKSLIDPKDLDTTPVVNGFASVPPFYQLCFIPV
Summary of the method: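 First, compounds are pinned into enzyme-substrate mix and held 10 min at room temperature. Second, NADPH regeneration solution is added and plates incubate 1 h at 37C. Third, detection reagent is added and luminescence read after 20 min.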

[13] = qHTS assay to identify small molecule agonists of the progesterone receptor (PR) signaling pathway - cell viability counter screen (AID 1346799; calls by dose curve; note: nearly all actives have a fitted effect of over 45% in size; note: potency is the fitted concentration of half-maximal effect)
Summary of the method: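 Counter screen in the PR-UAS-bla HEK293T wells (2% charcoal-stripped FBS, 16 h compound exposure at 37 C) after the bla read. CellTiter-Glo added, 30 min at room temperature, luminescence read as cell viability.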

[14] = qHTS assay to identify small molecule agonists of the TGF-beta/Smad signaling pathway (AID 1346859; active = well fitted activation curve with a large enough effect in the signal ratio in the repeat runs, not every such curve was filed as active; the % refers to the signal ratio; note: series mostly up to about 77 µM)
Summary of the method: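 SBE-bla HEK293T cells plated overnight, then compound exposure for 5 h at 37 C. Beta-lactamase reporter read with LiveBLAzer B/G FRET substrate after 2 h at room temperature, fluorescence at 405 nm excitation, 460/530 nm emission.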

[15] = Caspase-3/7 induction in HepG2 cells by small molecules, qHTS assay (AID 1346978); note: nearly all actives have a fitted effect of over 15% in size; note: potency is the fitted concentration of half-maximal effect
Summary of the method: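 Wild-type HepG2 cells, 2,000/well, settled 5 hr at 37 C and 5% CO2, then compound-treated for 17 hr; caspase-3/7 activity read by luminescent Caspase-Glo 3/7 after 30 min at room temperature.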

[16] = target: Nuclear receptor subfamily 1 group I member 2 (Rattus norvegicus) (UniProt Q9R1A7); experiment: Rat pregnane X receptor (rPXR) activation by small molecules, qHTS assay (AID 1346983); details: rPXR luciferase reporter cells, One-Glo luminescence, 24 h; max activation: stronger effect = higher value; note: nearly all actives have a fitted effect of over 20% in size
Nuclear receptor subfamily 1 group I member 2 (Rattus norvegicus), sequence (Q9R1A7 whole entry, looked up): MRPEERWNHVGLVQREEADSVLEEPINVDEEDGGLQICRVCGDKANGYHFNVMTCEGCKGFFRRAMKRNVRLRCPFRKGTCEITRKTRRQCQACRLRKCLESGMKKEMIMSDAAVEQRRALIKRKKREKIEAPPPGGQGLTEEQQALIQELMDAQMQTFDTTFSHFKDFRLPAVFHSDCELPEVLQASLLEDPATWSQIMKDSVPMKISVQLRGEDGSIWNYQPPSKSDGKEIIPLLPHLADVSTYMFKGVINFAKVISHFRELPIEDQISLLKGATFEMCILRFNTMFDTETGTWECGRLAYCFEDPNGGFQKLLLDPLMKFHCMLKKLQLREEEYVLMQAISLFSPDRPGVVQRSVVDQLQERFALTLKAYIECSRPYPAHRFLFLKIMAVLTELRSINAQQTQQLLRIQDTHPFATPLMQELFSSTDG
Summary of the method: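 Cell-based rPXR activation assay: rPXR cells, 2,000 per well, rested 5hr at 37 C, then exposed to compounds in DMSO for 24 hr at 37 C. Luciferase activity read by One-Glo luminescence after 30 min at room temperature.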

[17] = target: Nuclear receptor subfamily 1 group I member 2 (Homo sapiens) (UniProt O75469); experiment: CYP3A4 induction through human pregnane X receptor (PXR) by small molecules, qHTS assay (AID 1346984); note: nearly all actives have a fitted effect of over 40% in size
Summary of the method: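 Human PXR activation is tracked via CYP3A4 promoter-luciferase in DPX-2 (HepG2) cells. Compounds treat cells for 24hr at 37C, and luminescence is read after One-Glo.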

[18] = target: Nuclear receptor subfamily 1 group I member 2 (Homo sapiens) (UniProt O75469); experiment: Human pregnane X receptor (PXR) activation by small molecules, qHTS assay (AID 1346985); note: nearly all actives have a fitted effect of over 40% in size
Summary of the method: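 DPX-2 cells (HepG2 co-transfected with a PXR response element and a CYP3A4-promoter luciferase construct) were seeded at 2,000 per well, rested 5 hr at 37C, then exposed to DMSO-dissolved compounds for 24 hr. Activation was read as luciferase luminescence.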
% is set by controls: 0 for no effect and ±100 for the full control effect.

CCCCCCCC[P+](CCCCCCCC)(CCCCCCCC)CCCCCCCC
inactive: Potency [4] | Potency [5] | Potency [8]
active: Potency [1] 15.3 µM | Potency [2] 21.7 µM | Potency [3] 17.3 µM | Potency [6] 2.42 µM | Potency [7] 5.42 µM | Potency [9] 13.6 µM | Potency [10] 2.42 µM | Potency [11] 0.141 µM | Potency [12] 7.06 µM

O=C(Nc1cccc([N+](=O)[O-])c1)c1cc2ccccc2cc1O
active: Potency [1] 24.3 µM | Potency [6] 3.86 µM | Potency [7] 4.33 µM | Potency [9] 6.11 µM | Potency [10] 6.11 µM | Potency [11] 25.2 µM | Potency [12] 79.6 µM
inactive: Potency [13] | Potency [14] | Potency [4] | Potency [5] | Potency [15] | Potency [8]

N/C(=N\N=C\c1ccc(Cl)cc1)N/N=C/c1ccc(Cl)cc1
active: Potency [1] 29.8 µM | Potency [10] 11.9 µM | Potency [12] 2.19 µM
inactive: Potency [2] | Potency [14] | Potency [4] | Potency [5] | Potency [15] | Potency [8] | max activation [16] -3.26% | Potency [17] | Potency [18]

c1cc(C(c2ccc(OCC3CO3)cc2)c2ccc(OCC3CO3)cc2)ccc1OCC1CO1 (stereo not given)
inactive: Potency [1] | Potency [2] | Potency [15] | Potency [11]
active: Potency [7] 61.1 µM | Potency [10] 27.3 µM | Potency [12] 56.4 µM

NC(=O)N1C(=O)C(C(=O)c2cc(Cl)cs2)c2cc(F)c(Cl)cc21 (stereo not given)
inactive: Potency [3] | Potency [14] | Potency [4] | Potency [5] | Potency [8]
active: Potency [1] 30.6 µM | Potency [13] 43.3 µM | Potency [6] 54.5 µM | Potency [7] 61.1 µM | Potency [9] 54.5 µM | Potency [12] 79.6 µM

CCCCCCCC/C=C\CCCCCCCCOCCO
active: Potency [1] 31.6 µM | Potency [13] 25.1 µM | Potency [2] 63.7 µM | Potency [3] 63.7 µM | Potency [6] 15.9 µM | Potency [7] 35.5 µM | Potency [9] 35.5 µM | Potency [12] 46.3 µM
inactive: Potency [5] | Potency [15] | Potency [8] | Potency [11]

Cc1cc(N)c(S(=O)(=O)O)cc1Cl
inactive: Potency [13] | Potency [2] | Potency [3] | Potency [14] | Potency [4] | Potency [5] | Potency [6] | Potency [15] | Potency [7] | Potency [8] | Potency [9] | Potency [10] | Potency [11] | Potency [12]

CCCN(CCC)c1c([N+](=O)[O-])cc(C(F)(F)F)c(N)c1[N+](=O)[O-]
active: Potency [13] 21.6 µM | Potency [3] 48.9 µM | Potency [6] 48.4 µM | Potency [15] 60.9 µM | Potency [7] 43.1 µM | Potency [8] 54.3 µM | Potency [9] 54.3 µM | Potency [10] 4.84 µM | Potency [12] 2 µM

N=C1N=C(N)c2cc3ccccc3cc21
active: Potency [1] 27.3 µM | Potency [6] 15.8 µM | Potency [15] 45.8 µM | Potency [7] 25.8 µM | Potency [9] 19.3 µM | Potency [10] 12.2 µM | Potency [11] 32.6 µM | Potency [12] 79.6 µM
inactive: Potency [4]

CCN(C(=O)c1cc(C)cc(OC[C@H](C)Nc2ccncc2)c1)C(C)C
inactive: Potency [13] | Potency [2] | Potency [3] | Potency [14] | Potency [4] | Potency [5] | Potency [15] | Potency [7] | Potency [8] | Potency [9]
active: Potency [10] 17 µM | Potency [11] 22.2 µM

CC(C)(C)CC(C)(C)c1ccc(O)c(Cc2ccc(Cl)cc2Cl)c1
active: Potency [13] 33.5 µM | Potency [2] 21.3 µM | Potency [3] 19 µM | Potency [6] 18.8 µM | Potency [15] 26.6 µM | Potency [7] 18.8 µM | Potency [8] 21.1 µM | Potency [9] 29.8 µM | Potency [10] 2.37 µM | Potency [12] 1.74 µM
inactive: Potency [4] | Potency [5] | max activation [16] -0.0398% | Potency [17]

CCCCCCCC/C=C/CCCCCCCC1=NCCN1CCO
inactive: Potency [2] | Potency [3] | Potency [4] | Potency [5]
active: Potency [13] 61.1 µM | Potency [15] 43.3 µM | Potency [7] 54.5 µM | Potency [9] 54.5 µM | Potency [11] 5.03 µM

CCCCC(CC)COC(=O)c1ccccc1C(=O)O (stereo not given)
inactive: Potency [1] | Potency [3] | Potency [5] | Potency [6] | Potency [15] | Potency [8]
active: Potency [10] 35 µM | Potency [12] 40.6 µM

CNc1ccc(O)cc1
active: Potency [6] 61 µM | Potency [7] 13.7 µM | Potency [9] 54.4 µM | Potency [11] 12.6 µM | Potency [12] 15.9 µM
inactive: Potency [4] | Potency [15] | Potency [8]

O=[N+]([O-])c1cc([N+](=O)[O-])c2ccc(S(=O)(=O)O)cc2c1O
active: Potency [6] 27.1 µM | Potency [7] 21.6 µM | Potency [9] 24.2 µM
inactive: Potency [1] | Potency [3]
